Test results as given in PubChem BioAssay AID1159580 (chemical genetic matrix, 2015).
The whole screen tested about 5,500 compounds, of which about 2,000 (36%) were called active. Another 18% or so got no clear call; they are omitted. Cut-off read from the data, not from the text of the source: active = normalized growth mostly below about 0.91 (no sharp cut-off); inconclusive = no clear call, values can overlap the other calls; inactive = mostly above about 0.92. Some of the results follow.

Experiment: chemical genetic growth profiling, strain panel (AID 1159580);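 note: tested at 20 µM; growth read once vehicle control cultures reached saturation at 30 °C; 1 = growth at the plate median or of vehicle wells; lower values mean less growth of the strain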
Settings: growth OD

Measured: normalized growth

CC(=O)c1cc(CC=C(C)C)c(O)c(CC=C(C)C)c1
active: S. cerevisiae deletion strains, locus YKR001C, strain vps1, hits give low values 0.898 | S. cerevisiae deletion strains, locus YLR418C, strain cdc73, hits give low values 0.758 | S. cerevisiae deletion strains, locus YOR184W, strain ser1, hits give low values 0.838
inactive: S. cerevisiae deletion strains, locus YJL187C, strain SWE1 (second series), hits give low values 0.961 | S. cerevisiae deletion strains, locus YJL187C, strain SWE1, hits give low values 1.01 | S. cerevisiae deletion strains, locus YJR043C, strain POL32, hits give low values 0.998 | S. cerevisiae deletion strains, locus YKL009W, strain mrt4, hits give low values 0.947 | S. cerevisiae deletion strains, locus YKL068W, hits give low values 0.969 | S. cerevisiae deletion strains, locus YKL085W, strain MDH1 (second series), hits give low values 0.967 | S. cerevisiae deletion strains, locus YKL085W, strain MDH1, hits give low values 0.967 | S. cerevisiae deletion strains, locus YKL160W, strain elf1, hits give low values 1 | S. cerevisiae deletion strains, locus YKR026C, strain gcn3, hits give low values 1.01 | S. cerevisiae deletion strains, locus YKR091W, strain srl3, hits give low values 1.01 | S. cerevisiae deletion strains, locus YLL001W, strain dnm1, hits give low values 1 | S. cerevisiae deletion strains, locus YLL026W, hits give low values 1.01 | S. cerevisiae deletion strains, locus YLL041C, strain sdh2, hits give low values 1.01 | S. cerevisiae deletion strains, locus YLR027C, strain aat2, hits give low values 1.01 | S. cerevisiae deletion strains, locus YLR039C, strain RIC1, hits give low values 0.697 | S. cerevisiae deletion strains, locus YLR058C, strain SHM2, hits give low values 0.982 | S. cerevisiae deletion strains, locus YLR102C, strain apc9, hits give low values 0.964 | S. cerevisiae deletion strains, locus YLR221C, strain rsa3, hits give low values 1 | S. cerevisiae deletion strains, locus YLR258W, strain gsy2, hits give low values 1.01 | S. cerevisiae deletion strains, locus YLR262C, strain YPT6 (second series), hits give low values 0.949 | S. cerevisiae deletion strains, locus YLR262C, strain YPT6, hits give low values 0.747 | S. cerevisiae deletion strains, locus YLR268W, strain sec22, hits give low values 0.924 | S. cerevisiae deletion strains, locus YLR320W, strain mms22, hits give low values 1.01 | S. cerevisiae deletion strains, locus YLR330W, strain CHS5, hits give low values 0.923 | S. cerevisiae deletion strains, locus YLR342W, strain FKS1 (second series), hits give low values 1.03 | S. cerevisiae deletion strains, locus YLR342W, strain FKS1, hits give low values 1.02 | S. cerevisiae deletion strains, locus YLR357W, strain rsc2, hits give low values 1.04 | S. cerevisiae deletion strains, locus YLR370C, strain arc18, hits give low values 1 | S. cerevisiae deletion strains, locus YLR371W, strain rom2, hits give low values 0.968 | S. cerevisiae deletion strains, locus YLR384C, strain iki3, hits give low values 1.01 | S. cerevisiae deletion strains, locus YML016C, strain PPZ1, hits give low values 0.992 | S. cerevisiae deletion strains, locus YML032C, strain rad52, hits give low values 0.988 | S. cerevisiae deletion strains, locus YML120C, strain ndi1, hits give low values 0.997 | S. cerevisiae deletion strains, locus YML124C, strain tub3, hits give low values 0.965 | S. cerevisiae deletion strains, locus YMR058W, strain fet3, hits give low values 1.01 | S. cerevisiae deletion strains, locus YMR078C, strain ctf18, hits give low values 0.962 | S. cerevisiae deletion strains, locus YMR125W, strain sto1, hits give low values 1.02 | S. cerevisiae deletion strains, locus YMR129W, hits give low values 1.01 | S. cerevisiae deletion strains, locus YMR205C, strain PFK2, hits give low values 1.01 | S. cerevisiae deletion strains, locus YMR223W, strain ubp8, hits give low values 0.951 | S. cerevisiae deletion strains, locus YMR231W, strain pep5, hits give low values 1.01 | S. cerevisiae deletion strains, locus YMR307W, strain GAS1, hits give low values 0.833 | S. cerevisiae deletion strains, locus YNL067W, strain RPL9B, hits give low values 0.925 | S. cerevisiae deletion strains, locus YNL071W, strain lat1, hits give low values 1.01 | S. cerevisiae deletion strains, locus YNL128W, strain TEP1, hits give low values 0.917 | S. cerevisiae deletion strains, locus YNL153C, strain GIM3, hits give low values 0.985 | S. cerevisiae deletion strains, locus YNL209W, strain ssb2, hits give low values 1.01 | S. cerevisiae deletion strains, locus YNL233W, strain BNI4, hits give low values 0.953 | S. cerevisiae deletion strains, locus YNL248C, strain rpa49, hits give low values 1.01 | S. cerevisiae deletion strains, locus YNL250W, strain rad50, hits give low values 0.979 | S. cerevisiae deletion strains, locus YNL271C, strain bni1, hits give low values 0.962 | S. cerevisiae deletion strains, locus YNL298W, strain CLA4, hits give low values 0.979 | S. cerevisiae deletion strains, locus YNL307C, strain MCK1, hits give low values 0.955 | S. cerevisiae deletion strains, locus YNL322C, strain KRE1 (second series), hits give low values 1.01 | S. cerevisiae deletion strains, locus YNR049C, strain mso1, hits give low values 1.01 | S. cerevisiae deletion strains, locus YNR052C, strain pop2, hits give low values 0.989 | S. cerevisiae deletion strains, locus YOL006C, strain TOP1, hits give low values 0.75 | S. cerevisiae deletion strains, locus YOL012C, strain htz1 0.849 | S. cerevisiae deletion strains, locus YOL147C, strain pex11, hits give low values 0.981 | S. cerevisiae deletion strains, locus YOR001W, strain rrp6, hits give low values 1.02 | S. cerevisiae deletion strains, locus YOR061W, strain CKA2, hits give low values 0.978 | S. cerevisiae deletion strains, locus YOR069W, strain VPS5, hits give low values 0.986 | S. cerevisiae deletion strains, locus YOR070C, strain gyp1, hits give low values 1.02 | S. cerevisiae deletion strains, locus YOR080W, strain dia2, hits give low values 1.02 | S. cerevisiae deletion strains, locus YOR083W, strain WHI5, hits give low values 1 | S. cerevisiae deletion strains, locus YOR106W, strain vam3, hits give low values 0.995 | S. cerevisiae deletion strains, locus YOR136W, strain idh2, hits give low values 0.973 | S. cerevisiae deletion strains, locus YOR144C, strain elg1, hits give low values 0.981 | S. cerevisiae deletion strains, locus YOR265W, strain rbl2, hits give low values 1.02 | S. cerevisiae deletion strains, locus YOR270C, strain vph1, hits give low values 0.949 | S. cerevisiae deletion strains, locus YOR290C, strain snf2, hits give low values 1.02 | S. cerevisiae deletion strains, locus YOR316C, strain cot1, hits give low values 0.979 | S. cerevisiae deletion strains, locus YPL051W, strain arl3, hits give low values 1.01 | S. cerevisiae deletion strains, locus YPL078C, strain atp4, hits give low values 1.01 | S. cerevisiae deletion strains, locus YPL106C, strain sse1, hits give low values 1.06 | S. cerevisiae deletion strains, locus YPL240C, strain hsp82, hits give low values 1.02 | S. cerevisiae deletion strains, locus YPL241C, strain CIN2, hits give low values 0.974 | S. cerevisiae deletion strains, locus YPR119W, strain clb2, hits give low values 0.987 | S. cerevisiae deletion strains, locus YPR141C, strain kar3, hits give low values 0.97 | S. cerevisiae deletion strains, locus YPR163C, strain tif3, hits give low values 0.952 | S. cerevisiae deletion strains, locus YPR167C, strain met16, hits give low values 0.974 | S. cerevisiae deletion strains, strain wtn01, hits give low values 0.908 | S. cerevisiae strains, strain wild type, hits give low values 0.957
